# USP1-UAF1 inh = USP1/UAF1 (human) deubiquitinase inhibition; O94782; AID 743255; Potency, µM (series often up to 57.1 µM), hits mostly inhibitors; recombinant USP1/UAF1, Ub-Rhodamine cleavage fluorescence; 390,000 tested, 0.23% active; active = well fitted inhibition curve with a large enough effect; inconclusive = small, poorly fitted or top-dose-only effect; inactive = no such curve, though single readings can be large or run the other way; note: nearly all actives have a fitted effect of over 60% in size
# Target sequence (O94782 whole entry, looked up): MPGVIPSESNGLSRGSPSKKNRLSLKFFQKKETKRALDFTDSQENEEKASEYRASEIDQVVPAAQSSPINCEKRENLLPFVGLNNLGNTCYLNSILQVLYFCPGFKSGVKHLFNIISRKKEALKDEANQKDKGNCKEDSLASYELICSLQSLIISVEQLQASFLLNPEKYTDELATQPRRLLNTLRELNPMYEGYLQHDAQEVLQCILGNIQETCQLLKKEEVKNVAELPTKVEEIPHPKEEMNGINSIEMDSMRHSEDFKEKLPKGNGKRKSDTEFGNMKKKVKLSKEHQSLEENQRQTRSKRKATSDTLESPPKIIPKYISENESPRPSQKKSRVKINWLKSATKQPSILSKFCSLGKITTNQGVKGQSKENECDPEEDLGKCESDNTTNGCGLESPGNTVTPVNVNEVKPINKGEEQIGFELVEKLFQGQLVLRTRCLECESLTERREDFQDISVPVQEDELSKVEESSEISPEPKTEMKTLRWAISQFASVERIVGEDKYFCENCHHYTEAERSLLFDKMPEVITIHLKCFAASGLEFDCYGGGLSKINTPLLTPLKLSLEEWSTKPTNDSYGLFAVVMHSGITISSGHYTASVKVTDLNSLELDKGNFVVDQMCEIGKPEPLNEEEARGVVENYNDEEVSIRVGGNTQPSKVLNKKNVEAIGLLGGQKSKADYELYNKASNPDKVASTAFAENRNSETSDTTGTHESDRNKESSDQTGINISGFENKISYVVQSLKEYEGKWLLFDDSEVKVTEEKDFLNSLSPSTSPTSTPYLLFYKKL
#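 High-throughput fluorogenic screen: 1nM USP1/UAF1 complex, Ub-Rho substrate 150nM final, 50mM HEPES pH 7.8 with 0.5mM EDTA, 0.1 mg/ml BSA, 1mM TCEP and 0.01% Tween-20.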
# D1 antagonist = human D1 dopamine receptor antagonism; P21728; HEK293 TREx D1 cells, calcium flux, dopamine EC80; hits give low values; activity change, negative = inhibition, % at 10 µM; 360,000 tested, 3.2% active; AID 504652; in the data active = activity change below about -30%
#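 Compound effects on dopamine-evoked calcium signalling were measured in tetracycline-induced HEK293 Trex D1 cells. Dopamine at EC80 followed a 180 s compound pre-read, and fluorescence was tracked kinetically for 180 s more.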
# D1 agonist = agonists of human D1 dopamine receptor; P21728; HEK293 T-REx D1 cells, calcium flux, agonist mode; activation, % at 2 µM; 360,000 tested, 1% active
#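 Tetracycline-induced HEK293 TREx D1 cells, force-coupled to calcium signalling, were dye-loaded with a no-wash calcium kit. Compound was pin-added after a 10 s baseline. Fluorescence was read kinetically at 1 cycle/s for 180 s, with calcium rises flagged as agonism.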
# TRHR enhancer = allosteric enhancers of human TRH receptor | TRHR cells, fluo-8 calcium fluorescence, EC20 TRH enhancement | enhancement, % at 2 µM | AID 493056 | P34981 | 360,000 tested, 0.66% active; in the data active = enhancement above about 30%
#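 TRHR-expressing cells loaded with fluo-8 calcium dye were read kinetically (ex 480/em 530) during compound addition, then stimulated with an EC20 of TRH (10 nM final). Enhancement of the Gq-mediated intracellular calcium response was scored.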
# TRHR ag = activates the human TRH receptor; activation, % at 2 µM; P34981; TRHR cells, calcium flux fluo-8, FDSS agonist mode; 360,000 tested, 0.18% active
#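 TRHR-expressing cells loaded with fluo-8 calcium dye; 23 nL library compound pin-transferred, kinetic FDSS fluorescence (Ex 480/Em 530) recorded about 180 s for agonist-induced calcium release, before a 10 nM TRH EC20 addition for potentiator mode.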
# D1 potentiator = potentiators of human D1 dopamine receptor | 360,000 tested, 0.036% active | HEK293 TREx D1 cells, calcium flux, dopamine EC20 potentiation | AID 504651 | potentiation, % at 10 µM | P21728; in the data active = potentiation above about 30%
# Numbers stand for hits; – = inactive; ? = inconclusive; · = no result given. Rows were chosen to be rich in hits. Some 4.4% of all compounds tested hit in one or more screens of this group. Cut-off read from the data, not from the text of the source, unless noted: active = activation above about 30%; inactive = the rest.
SMILES,USP1-UAF1 inh,D1 antagonist,D1 agonist,TRHR enhancer,TRHR ag,D1 potentiator
COc1ccccc1CNC(=O)c1cc(C)nc2ccccc12,–,-31,–,–,–,–
O=C(NC(=S)Nc1ccc(Br)c(Cl)c1)C1CC1,–,-35.8,–,–,–,–
COc1ccc(-n2ccnc2CN2CCCC(CO)(Cc3cccc(OC)c3)C2)cc1 (configuration not stated),–,–,–,–,–,–
Cc1cccc(NC(=O)c2cc(-c3ccc4c(c3)OCCO4)on2)c1,–,-66,35,–,–,–
CCCC(=O)OCCNc1cc(Sc2nc3ccccc3[nH]2)c2nonc2c1[N+](=O)[O-],–,-48.7,–,–,–,–
CCn1cc(Cl)c(C(=O)Nc2ccc3c(c2)OCCO3)n1,–,–,–,38,–,–
O=C(c1cccc(S(=O)(=O)N2CCOCC2)c1)N(Cc1ccco1)Cc1cccs1,–,-55.7,–,–,–,–
Cc1ccc(C)c(N2CCN(C(=O)Cn3c(-c4cccs4)cc4ccccc43)CC2)c1,?,–,–,–,–,–
O=C(C1=C[C@@H](c2ccc(Br)cc2)C[C@@H](OCCCCO)O1)N1CCN(Cc2ccc3c(c2)OCO3)CC1,–,–,–,–,–,–
Clc1ccccc1C1CC(c2ccccc2)=Nc2ccccc2N1 (configuration not stated),50µM,–,–,–,–,–
COc1ccc(CNC(=O)CN(C)Cc2ccccc2F)cc1OC,–,-36,–,–,–,–
O=C(NCC(c1ccc2c(c1)OCO2)N1CCN(c2ccccc2)CC1)c1ccccc1 (configuration not stated),–,–,–,–,–,–
CCN1CCN(c2cc(C)c3cc(NC(=O)c4cccnc4Cl)ccc3n2)CC1,–,–,–,–,–,–
COCCCNC(=O)CCc1c(C)nc2nc(-c3cc(OC)cc(OC)c3)nn2c1C,–,-31,–,–,–,–
CCCCNC(=O)CN1C(=O)NC2NC(=O)NC21 (configuration not stated),–,-43,–,–,–,–
CC(C)(C)n1nnnc1C(c1cccnc1)N1CCN(c2ccccn2)CC1 (configuration not stated),–,-60.4,30.9,–,–,–
Cc1c(C(=O)O)sc2nc(-c3cccs3)cc(C(F)(F)F)c12,?,–,–,–,–,–
O=C(Cc1c(F)cccc1Cl)NCCN1CCOCC1,–,–,–,–,–,–
COC(=O)c1sc2cc([N+](=O)[O-])cc(SCC(C)C)c2c1N,–,–,91,–,–,–
Cc1cccc(CNC(=O)CN2C(=O)CCCc3ccccc32)c1,–,–,–,–,–,–
CC1=C(C(=O)OC(C)C)C(c2cccs2)NC(=O)N1 (configuration not stated),–,–,–,–,–,–
COCC(=O)N(Cc1cc2cc(C)ccc2[nH]c1=O)c1cccc(C)c1C,–,–,–,–,–,–
CCCOc1ccc(C(=O)Nc2cc3nn(-c4ccc(CC)cc4)nc3cc2C)cc1,–,–,–,–,–,–
Oc1ccc(COC2CCN(Cc3ccccc3)C2)c2cccnc12 (configuration not stated),·,–,–,–,–,–
CCn1cc(C(=O)OCC(=O)N(C)C2CCS(=O)(=O)C2)c(=O)c2ccc(C)nc21 (configuration not stated),–,–,–,31,–,–
SMILES,USP1-UAF1 inh,D1 antagonist,D1 agonist,TRHR enhancer,TRHR ag,D1 potentiator
COc1ccc(C2C(=O)N(C3CCC(C)CC3)CC(=O)N2Cc2ccc(C)cc2)cc1OC (configuration not stated),–,–,–,–,–,–
CCc1ccc(NC(=O)CCc2nnc3n(C)c(=O)c4sccc4n23)cc1,–,–,–,–,–,–
CCC(=O)N1CCc2cc(S(=O)(=O)NC(Cc3ccccc3)C(=O)Nc3cccc(OC)c3)ccc21 (configuration not stated),–,–,–,–,–,–
CC(C)(C)OC(=O)N1CCC(c2c(C(=O)NC3CCCCC3)cnn2-c2cccc(F)c2)CC1,–,–,–,–,–,–
COc1ccc(S(=O)(=O)NCC(c2ccc(N(C)C)cc2)N2CCc3ccccc32)cc1F (configuration not stated),?,–,–,–,–,–
O=C(Nc1cccc(F)c1)c1c(F)c(F)c(F)c(F)c1F,–,-36,–,–,–,–
O=C(c1ccc([N+](=O)[O-])cc1)N(Cc1ccc(Cl)cc1)N1C(=O)CCCC1=O,–,–,–,–,36,–
O=C(NCc1ccc(Cl)cc1)c1ccc(-c2ccccc2C(F)(F)F)o1,–,-39,33,–,–,–
CCn1c2ccccc2c2cc(NC(=O)c3coc(=O)c(Br)c3)ccc21,·,-32,–,–,–,–
CCOc1cc(C(=O)Nc2ccc3nc(N4CCN(C)CC4)cc(C)c3c2)cc(OCC)c1OCC,–,-34,–,–,–,–
Cc1cn2c(=O)cc(COC(=O)c3ccc(NC(=O)C(C)Oc4ccccc4)cc3)nc2s1 (configuration not stated),–,–,–,–,–,–
COC(=O)C1=C(C)NC(=O)CC1c1ccccc1F (configuration not stated),–,–,–,–,–,–
COc1ccccc1NS(=O)(=O)c1cc([N+](=O)[O-])ccc1N/N=C/c1sc(N2CCOCC2)nc1-c1ccccc1,–,–,33.4,–,–,–
c1ccc2c(c1)OCCOCCOCCOCCOCCOc1ccccc1OCCOCCOCCO2,–,-36,–,–,–,–
Cc1cc(C)c(S(=O)(=O)NCc2ccc3c(c2)cc(C)n3C)c(C)c1,–,-37,–,–,–,–
O=C(NCCc1ccccc1)c1nn(-c2ccc(F)cc2)nc1CO,–,–,–,–,–,–
CC(=O)N1c2ccc(S(=O)(=O)NCC3CCC(C(=O)N(C)Cc4ccccc4)CC3)cc2CC1C (configuration not stated),–,–,–,–,–,–
O=C(c1c(F)c(F)c(F)c(F)c1F)N1CCN(c2cccc(C(F)(F)F)c2)CC1,–,–,–,31,–,–
CCOC(=O)c1c(C)oc2c1c(C=NCCO)c(O)c1ccccc12,?,-41,–,–,–,–
O=C(C1=C[C@@H](c2csc3ccccc23)C[C@@H](OCc2ccc(CO)cc2)O1)N1CCN(Cc2ccc3c(c2)OCO3)CC1,?,–,–,–,–,–
Cc1ccc(NC(=O)c2c3c(nc4ccccc24)C(=O)N(C2CCCCC2)C3)cc1F,–,–,–,–,–,–
Cc1cccc(C)c1NC(=S)NCCc1ccc(O)c(O)c1,–,-48,–,–,–,–
CC(C)(C)C1CCc2nc(NC(=O)c3cccc(Cl)c3)sc2C1 (configuration not stated),–,–,–,–,–,–
Cc1cccc2nc(-c3cccc(NS(=O)(=O)c4ccccc4)c3)cn12,–,–,–,–,–,–
CCN(CC)S(=O)(=O)c1ccc(C(=O)NCCSc2c(-c3ccc(OC)cc3)[nH]c3ccccc23)cc1,–,–,–,–,–,–

# Screening data as filed in PubChem BioAssay.
